This note sets out measurements from PubChem BioAssay.

The source made the active and inactive calls.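 The calls were made as follows: active = mean duplicate potentiation above the buffer control mean plus 5 SD of buffer wells; inactive = the rest.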

Potassium voltage-gated channel subfamily KQT member 2 (Rattus norvegicus), sequence (O88943 whole entry, looked up): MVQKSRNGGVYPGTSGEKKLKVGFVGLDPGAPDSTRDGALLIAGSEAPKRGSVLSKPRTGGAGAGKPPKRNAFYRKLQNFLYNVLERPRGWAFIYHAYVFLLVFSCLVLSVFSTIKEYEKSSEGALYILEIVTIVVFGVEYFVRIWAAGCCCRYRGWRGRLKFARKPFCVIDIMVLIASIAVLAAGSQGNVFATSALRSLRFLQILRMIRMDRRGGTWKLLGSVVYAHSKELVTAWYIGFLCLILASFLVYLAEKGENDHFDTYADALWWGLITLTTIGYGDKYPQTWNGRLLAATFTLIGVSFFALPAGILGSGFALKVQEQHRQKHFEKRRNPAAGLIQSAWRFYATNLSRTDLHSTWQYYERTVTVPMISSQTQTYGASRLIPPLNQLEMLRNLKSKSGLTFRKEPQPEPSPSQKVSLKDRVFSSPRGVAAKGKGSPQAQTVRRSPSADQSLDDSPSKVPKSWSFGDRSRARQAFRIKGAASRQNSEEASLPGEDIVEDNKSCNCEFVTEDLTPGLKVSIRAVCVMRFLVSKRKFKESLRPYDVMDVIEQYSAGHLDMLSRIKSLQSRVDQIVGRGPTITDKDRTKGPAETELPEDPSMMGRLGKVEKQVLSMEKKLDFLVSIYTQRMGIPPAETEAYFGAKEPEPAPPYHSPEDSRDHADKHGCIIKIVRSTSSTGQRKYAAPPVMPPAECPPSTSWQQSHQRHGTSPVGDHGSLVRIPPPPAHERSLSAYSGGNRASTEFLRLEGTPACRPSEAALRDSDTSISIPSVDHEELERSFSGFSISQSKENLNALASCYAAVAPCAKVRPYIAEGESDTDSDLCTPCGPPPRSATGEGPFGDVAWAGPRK

This assay addresses Potassium voltage-gated channel subfamily KQT member 2 (Rattus norvegicus) (UniProt O88943). Description: KCNQ2 thallium flux enhancement – KCNQ2-CHO-K1 cells, selectivity assay for KCNQ1 potentiator project (AID 493009).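 Also: assay conditions were tuned for KCNQ1 rather than KCNQ2 modulators; signal is max minus min fluorescence divided by baseline after thallium stimulus.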 The note with it: FluxOR thallium flux fluorescence, at 10 µM; stronger effect = higher value, scaled: buffer 0, activator control 100.
As to `COc1ccc(NC(=O)C(=O)NNC(=O)C(C)Oc2ccc(Cl)cc2Cl)cc1` (centres undefined), the potentiation is 492% (active).

Take `O=C(Nc1nc2c(F)cc(F)cc2s1)C1COc2ccccc2O1` (centres undefined): the potentiation was 194% (active).

Turning to `FC(F)Sc1nc2ccccc2[nH]1`, the result was inactive.

For `CCn1c(CSc2nc3ccccc3n2C)nc2ccccc21`, the outcome was inactive.

Take `Nc1c(-c2ccccc2)cnc2c(-c3ccccc3)cnn12`: the outcome was inactive.

For the compound `S=c1nc(-c2ccc(Br)cc2)oc2c1CCCC2`, the result was inactive.

As for `S=c1nc(C2CC2)[nH]c2ccccc12`, the potentiation was 351% (active).

Regarding `FC(F)(F)c1cnc2c(c1)[nH]c(=S)n2-c1ccc(Cl)cc1`, the potentiation is 178% (active).

In the case of `CCOC(=O)c1[nH]c(C=O)c(C(=O)OCC)c1C`, the outcome was inactive.

With `COC(=O)c1ccc(CNC(=O)c2ccc(COc3ccccc3)cc2)cc1`, the outcome was inactive.

For the compound `COc1ccc(C(=O)NC(=S)N2CCC(C)CC2)cc1Br`, the potentiation was 290% (active).

For `C=CCn1c(N)c(C(=O)Nc2ccc(C)cc2)sc1=S`, the outcome was inactive.

Consider `O=C(CCc1ccccc1)Nc1nccs1`, for which the outcome was inactive.

With `Cc1[nH]n(-c2cccc3ccccc23)c(=O)c1/C=N/c1sc2c(c1C#N)CCC2`, the potentiation was 288% (active).

Regarding `COc1cc(C(=O)NC(=S)N(CCc2ccccc2)CCc2ccccc2)cc(OC)c1OC`, the potentiation was 256% (active).

With `Cc1ccc(-c2nc(N)s[n+]2-c2ccccc2)cc1`, the potentiation was 155% (active).

For `Cc1ccc2nc(NC(=O)c3ccc(Br)o3)sc2c1`, the result was inactive.

Consider `CN(C)C(=S)NC(=O)c1cccc(Cl)c1`, for which the potentiation is 142% (active).

In the case of `CCCOc1ccccc1Cn1c(=O)oc2ccc(C)cc21`, the result was inactive.

Regarding `CC(=O)c1c(N2CCOCC2)[nH]c(-c2ccccc2)nc1=S`, the potentiation was 204% (active).

Turning to `CC(=O)N1N=C(N)SC12CCCC2`, the outcome was inactive.

For the compound `CN(C)/C=N/S(=O)(=O)c1cccn1-c1ncc(C(F)(F)F)cc1Cl`, the result was inactive.

For `COC(=O)c1ccc(C(=O)NC(=S)Nc2nc3c(s2)CCCC3)cc1`, the potentiation was 411% (active).

For the compound `COc1ccc(NC(=O)C(=O)NNC(=O)c2ccc(Cl)cc2Cl)cc1`, the potentiation was 492% (active).

Take `CCc1cc2c(=O)n(CCC(C)C)c(=S)[nH]c2s1`: the potentiation is 499% (active).

With `COc1cccc(C2=NOC(C(=O)NCc3ccccc3)C2)c1` (centres undefined), the outcome was inactive.

`O=C(NC(=S)Nc1ccccc1)c1cccs1`: the potentiation is 142% (active).

With `COc1cc(C2NC(=O)NC(O)(C(F)(F)F)C2C(C)=O)cc(OC)c1OC` (centres undefined), the outcome was inactive.

In the case of `CCOC(=S)NC(=O)c1sc2ccccc2c1Cl`, the potentiation is 404% (active).

In the case of `COc1ccc2c(CCNC(=O)CN3C(=O)c4ccccc4C3=O)c[nH]c2c1`, the result was inactive.

As for `O=C(COC(=O)C1CCC(=O)N1)Nc1ccc(Oc2ccccc2)cc1` (centres undefined), the outcome was inactive.

Turning to `Cc1ccc(C2=NOC(=O)/C2=C\C=C\c2ccccc2)cc1`, the result was inactive.

For the compound `N#C/C(=C/c1cn(-c2ccccc2)nc1-c1cccc(S(=O)(=O)N2CCOCC2)c1)C(=O)NCc1ccco1`, the outcome was inactive.

As for `CSC(=S)N/N=C(\C)c1ccc(Br)cc1`, the potentiation was 258% (active).

With `COc1ccc(-c2oc3ccccc3c(=O)c2OC(C)=O)cc1`, the potentiation was 161% (active).

On to `Cc1ccc(S(=O)(=O)NN2C(=O)/C(=C/c3cccc(F)c3)SC2=S)cc1`, for which the potentiation is 152% (active).

Turning to `S=c1[nH]nc(-c2cccs2)n1/N=C/c1c(Cl)cccc1Cl`, the potentiation is 196% (active).

For `CCc1nnc(SCC(=O)Nc2nnc(C)s2)n1CC1CCCO1` (centres undefined), the potentiation was 274% (active).

On to `CC(=O)O[C@H]1CSC[C@H]1NC(=O)c1ccccc1`, for which the result was inactive.
